Screening results (PubChem)
eIF4H FP inh = human eIF4H binding inhibitors, primary screen, translation initiation inhibitor project, biochemical, uHTS, fluorescence polarization | eIF4H fluorescence polarization binding assay | AID 2012, 2009 | Eukaryotic translation initiation factor 4H (Homo sapiens), Q15056 | actives 0.94% (n = 290,000) | inhibition, % at 35 µM;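 also: calls also rest on retests at 20 µM and on dose response follow-up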
CRFR2-BP antag = antagonists of CRF-BP/CRF-R2 complex, primary screen, cell-based, HEK293, calcium dye fluorescence, uHTS | CRF-induced calcium fluorescence | inhibition, % at 11.8 µM | actives 0.59% (n = 350,000);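 active = inhibition of the ligand-induced calcium signal above about 50% at the single tested concentration, limit read from the data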
MLLE-PAM2 inh = inhibitors of PABP1 MLLE–PAM2 peptide binding, primary screen, biochemical, fluorescence polarization, FITC-PAM2, GST-MLLE | Polyadenylate-binding protein 1 (Homo sapiens), P11940 | inhibition, % at 20 µM | AID 588489, 2011 | actives 0.36% (n = 360,000); in the data active = inhibition above about 35%, passing the limit was not always enough;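 also: plate controls were DMSO wells with GST-MLLE for no effect and wells lacking GST-MLLE protein for full effect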
PABP polyA inh = PABP poly(A) RNA binding inhibitors, primary screen, biochemical, fluorescence polarization, uHTS; inhibition, % at 35 µM; Polyadenylate-binding protein 1 (Homo sapiens), P11940; actives 1% (n = 290,000);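 also: calls also rest on retests at 20 µM and on dose response follow-up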
PHOSPHO1 block = PubChem AID 1565 | actives 1.1% (n = 290,000) | Phosphoethanolamine/phosphocholine phosphatase (Homo sapiens), Q8TCT1 | recombinant PHOSPHO1, absorbance phosphatase assay | inhibition, % at 13.3 µM; in the data active = inhibition above about 60%
Target sequence (Q8TCT1 whole entry, looked up): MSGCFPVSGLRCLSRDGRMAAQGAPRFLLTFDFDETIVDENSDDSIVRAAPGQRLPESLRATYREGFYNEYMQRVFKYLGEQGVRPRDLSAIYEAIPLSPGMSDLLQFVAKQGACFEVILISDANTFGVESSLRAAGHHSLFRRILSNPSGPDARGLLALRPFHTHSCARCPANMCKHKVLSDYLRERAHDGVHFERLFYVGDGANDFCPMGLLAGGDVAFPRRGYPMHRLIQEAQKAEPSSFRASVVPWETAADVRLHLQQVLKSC
The depositor's hits bear a star; ? = inconclusive; . = not tested or not shown. Hits are enriched below; roughly 2.6% of the tested compounds scored in any of these assays. Unless noted, no rule for the calls is given here.

SMILES	eIF4H FP inh	CRFR2-BP antag	MLLE-PAM2 inh	PABP polyA inh	PHOSPHO1 block
COc1ccc(-n2c(C)cc(/C=C(\C#N)C(=O)NCc3ccco3)c2C)cc1	57	4	14	0.2*	-39
S=c1[nH]nc(-c2ccccc2)o1	-1	-1	-95	-1	101*
Clc1ccc(Cl)c(-c2nn3c(Cn4cnc5ccccc54)nnc3s2)c1	.	-11	-122	.	.
O=C(Nc1ccc(F)cc1)NC1CCN(Cc2nnnn2Cc2ccco2)CC1	74*	34	6	53*	-6
COc1ccccc1Cn1c(C)c(C(=O)NCc2ccco2)sc1=O	.	.	-2	.	.
CCN(CC(=O)NCc1ccc(Cl)cc1)C(=O)c1sccc1C	.	3	0	.	.
Cc1sc(NC(=O)CCl)c(C(=O)c2ccccc2)c1C	-6	6	37*	0	41
C=CCn1cnc2c(c1=O)c1nc3ccccc3nc1n2/N=C/c1cc(OC)c(OC)c(OC)c1	2	-40	-11	-2	-12
COc1cc(/C=C2\SC(=O)N(Cc3ccc(F)cc3)C2=O)cc([N+](=O)[O-])c1O	12	43	-9	21	32
COCCn1c(C)cc(C(=O)COC(=O)c2cc3c(s2)CCC3)c1C	91*	64*	5	77*	26
Cc1cccnc1Nc1ncnc(N)c1[N+](=O)[O-]	-4	13	-4	-12	61*
C[C@@H]1ON(C)[C@H]2C[C@H]3c4[nH]c5ccc(-c6ccc7c(c6)OCO7)cc5c4CCN3C[C@@H]12	.	-8	10	.	.
O=C(COC(=O)c1ccc2ccccc2c1)NCc1ccccc1	.	-14	1	.	.
CC(/C=N/n1c(-c2cccnc2)n[nH]c1=S)=C\c1ccco1	76*	4	2	51*	-147
CCn1nc([N+](=O)[O-])c(C(C#N)c2nc3cc(C(F)(F)F)ccc3s2)c(Cl)c1=O (centres undefined)	-9	68*	-2	29	12
COC(=O)c1sccc1NC(=O)Nc1ccccc1F	-5	-14	-3	4	63*
COc1cc(OC)cc(-c2noc(-c3csc([C@@H]4C[C@H](O)[C@@H](CO)O4)n3)n2)c1	.	.	1	.	.
COC[C@H]1CCCN1[C@@H]1CS(=O)(=O)N[C@H]1COCc1ccccc1	.	.	1	.	.
O=C(COc1ccc(Br)cc1Cl)NC(=S)N1CCc2ccccc21	0	3	16	2	-6
CCCCc1nc(NCCO)c(C#N)c2c1CCCC2	-9	-17	2	-7	34
c1cncc(-c2nnc(SCc3nc4ccccc4[nH]3)o2)c1	-1	14	-23	11	14
Oc1ccc(/C=N/NC(=S)Nc2cccnc2)c(O)c1O	87*	16	26	56*	-114
COc1cc(OC)cc(C(=O)Nc2ccc(S(=O)(=O)Nc3cnc4ccccc4n3)cc2)c1	.	65*	6	.	.
COc1ccc(CNC(=O)C(c2ccco2)N(C(=O)Cc2cccs2)c2cccnc2)cc1 (centres undefined)	77*	8	6	26	-2
O=C(NC1CCCCC1)NS(=O)(=O)c1ccc2c(c1)CCC2	.	63*	2	.	.
SMILES	eIF4H FP inh	CRFR2-BP antag	MLLE-PAM2 inh	PABP polyA inh	PHOSPHO1 block
CCN1C(=O)[C@@H]2[C@@H](c3ccc(-c4cc(C(C)=O)cs4)cc3)N3CCC[C@@]3(C(=O)OC)[C@@H]2C1=O	.	1	6	.	.
CCn1nc(C(=O)OCC(=O)NCCN2C(=O)CSC2=O)c2ccccc2c1=O	0	-9	-34	12	72*
COc1cc(/C=C2/S/C(=N/S(=O)(=O)c3ccccc3)NC2=O)c([N+](=O)[O-])cc1OC	22	29	39*	63	71*
Cc1nc2cc(C(=O)NCc3ccc4c(c3)OCO4)ccc2n1-c1ccc(Br)cc1	-3	65*	7	-9	17
CCn1cc(S(=O)(=O)N2CCN(Cc3cccc(Cl)c3)CC2)cn1	7	13	2	-7	32
Cc1cccc(OCCCC(=O)NC(C)C)c1	-8	82*	-1	-5	34
Cc1cc(NC(=O)Cn2nc3c(cc2=O)CCCC3)ccc1Br	-6	55*	-8	1	-12
CC(=O)N(/N=C1\Sc2ccccc2C1=O)c1ccc(C)cc1C	13	1	-8	8	94*
O=C1N=C(N2CCCC2)S/C1=C\c1cn[nH]c1-c1ccccc1	-9	.	.	38	9
Nc1nc(N)c(N=Nc2ccccc2)c(=O)[nH]1	.	3	-13	.	.
COCCn1c(C)cc(/C=C2/SC(=O)N(C(C)C(=O)OC)C2=O)c1C (centres undefined)	3	-9	8	-2	20
CCN(CC(O)CON=C1c2ccccc2-c2ccccc21)S(=O)(=O)c1ccc(C)cc1 (centres undefined)	80*	-23	14	1.5*	-3
C/C(=N\NS(=O)(=O)c1ccc(Cl)c([N+](=O)[O-])c1)c1cc2ccccc2o1	18	19	-2	12	21
C=CCn1c(C(C)NC(=O)c2ccccc2)n[nH]c1=S (centres undefined)	-7	-5	-3	4	80*
O=S(=O)(NC(=S)NC1CCCCC1)c1ccc(Br)cc1	-11	56*	36	-7	23
Cc1cccc(-c2n[nH]c(=S)n2Cc2ccccc2)c1	4	9	-11	8	3
O=C(Sc1cccc2cccnc12)c1ccc(F)cc1	-6	.	.	2	-86
O=[N+]([O-])c1cccc(/C=N\N=C2c3ccccc3-c3ccccc32)c1O	10	58*	-14	5	15
CCOc1ccc(C(=O)Nc2cnn(Cc3ccc(Cl)c(Cl)c3)c2)cc1	1	73*	1	2	32
Cc1cc(NC(=O)C(C)SCC(=O)Nc2nnc(CC(C)C)s2)no1 (centres undefined)	.	14	7	.	.
Cc1cccc(N2CCN(C(=O)CCNS(=O)(=O)c3ccc4c(c3)oc(=O)n4C)CC2)c1C	5	3	-4	-10	63*
c1csc(-c2nnsc2-c2nc3ccccc3[nH]2)c1	69*	4	-1	90*	96*
CCOc1ccc(N=Nc2c(=O)[nH]n3c(=O)cc(C)[nH]c23)cc1	-2	0	-2	-2	4
Cc1ccc(CCNC(=O)C2CCCN(c3ncnc4c3nc3n4CCCCC3)C2)cc1 (centres undefined)	-15	13	-17	-2	80*
Cc1ccccc1NC(=O)/C(C#N)=C\c1cc(C)n(-c2ccc(C(=O)O)cc2)c1C	?	-4	-14	40*	32
